High-throughput results deposited in PubChem by National Center for Advancing Translational Sciences (NCATS).
D3 ag = qHTS of D3 Dopamine Receptor Agonist: qHTS | max activation, % | D3R DiscoveRx beta-arrestin cells, luminescence, 90 min | 410,000 compounds, 0.58% hits | D(3) dopamine receptor (Homo sapiens), P35462 | AID 652048, 2013; in the data active means max activation above about 30%; further: 0% is about no effect
Target sequence (P35462 whole entry, looked up): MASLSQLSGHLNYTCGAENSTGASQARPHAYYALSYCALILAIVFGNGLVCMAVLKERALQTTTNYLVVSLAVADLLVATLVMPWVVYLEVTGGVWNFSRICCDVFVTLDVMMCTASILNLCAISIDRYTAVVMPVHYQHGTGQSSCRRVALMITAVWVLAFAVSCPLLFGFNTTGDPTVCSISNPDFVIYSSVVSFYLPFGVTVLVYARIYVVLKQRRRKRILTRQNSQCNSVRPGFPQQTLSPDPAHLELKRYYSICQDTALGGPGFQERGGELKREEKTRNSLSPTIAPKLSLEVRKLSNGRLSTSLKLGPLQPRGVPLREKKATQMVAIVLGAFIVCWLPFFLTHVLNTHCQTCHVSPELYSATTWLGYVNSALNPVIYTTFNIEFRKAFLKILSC
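Agonist-mode cell screen: cells plated at 1500/well and incubated overnight at 37 °C, then exposed to library compounds for 90 min at 37 °C. Detection reagent was added for 30–60 min at room temperature, and luminescence was read.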
D3 antag = qHTS of D3 Dopamine Receptor Antagonist: qHTS | D3R cells, DiscoveRx beta-arrestin luminescence, antagonist mode; stronger effect = lower value | max response, negative = inhibition, % | 360,000 compounds, 2.5% hits; in the data active means max response below about -50%; inconclusive means no clear call, values can overlap the other calls; further: on the % scale 0 is the no-effect control and ±100 the full control effect
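Cells expressing the human receptor were seeded at 1500 cells/well, incubated overnight at 37 degrees C in 5% CO2, then exposed to library compounds with dopamine controls for 90 minutes at 37 degrees C before luminescent detection.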
KB-V1 cytotox = qHTS assay for MDR1-selective chemotherapeutics: Primary screen using the drug-selected MDR subline cells KB-V1; KB-V1 MDR cells viability, CellTiter-Glo, 72 h; Potency, µM (highest dose often 46.1 µM), hits mostly cytotoxic; 400,000 compounds, 3.4% hits; AID 1347076, 2019; further: potency means the concentration at half of the fitted maximal effect; on the % scale 0 is the no-effect control and ±100 the full control effect; nearly all actives have a fitted effect of over 60% in size
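Cytotoxicity toward P-gp-expressing KB-V1 cells was determined as loss of CellTiter-Glo luminescence after 72 h at 37 degrees C. Compounds were tested in quantitative HTS format across a concentration range, with curves fitted to normalized data.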
SW480 rereplic = A quantitative high throughput screen for small molecules that induce DNA re-replication in SW480 colon adenocarcinoma cells. SW480 DNA re-replication, Hoechst DNA content imaging, 48 h. Potency, µM (top dose mostly 46.1 µM), for the others: at the highest dose re-replication activation, most hits filed as activators. 340,000 compounds, 1.8% hits. AID 624297, 2012; further: potency means the concentration at half of the fitted maximal effect; % of control where 0% means no effect; nearly all actives have a fitted effect of over 55% in size
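Readout is total intensity of Hoechst-stained nuclei, excited at 405 nm and collected at 500-530 nm. Compound treatment lasted 48 hr at 37 C in 5% CO2 before staining.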
MCF10A rereplic = A quantitative high throughput screen for small molecules that induce DNA re-replication in MCF 10a normal breast cells | 350,000 compounds, 2.9% hits | AID 624296, 2012 | MCF 10A DNA re-replication, Hoechst nuclear intensity, 48 h | Potency, µM (series often up to 46.1 µM), inactives show at the top dose activity, positive = re-replication, most hits filed as activators; further: potency means the concentration at half of the fitted maximal effect; % of control where 0% means no effect; nearly all actives have a fitted effect of over 50% in size
KB-3-1 cytotox = qHTS assay for MDR1-selective chemotherapeutics: Primary screen using the parental adenocarcinoma cell KB-3-1; KB-3-1 viability, CellTiter-Glo ATP luminescence, 72 h; Potency, µM (top dose mostly 46.1 µM), most hits filed as cytotoxic; 400,000 compounds, 1.4% hits; AID 1347075, 2019; further: potency means the concentration at half of the fitted maximal effect; on the % scale 0 is the no-effect control and ±100 the full control effect; nearly all actives have a fitted effect of over 60% in size
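Viability of parental KB-3-1 cells, measured by CellTiter-Glo luminescence, followed a 72 h incubation at 37 °C with pinned compounds in phenol-red-free DMEM containing 10% FBS.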
An asterisk follows results filed as active; i = inactive; ? = inconclusive; · = no result given. The list is not random: actives were taken first. Their share in the collection is about 8.9%. Unless noted, the call rests on the fitted dose curve; in most records, active means well fitted curve in the direction sought with a large enough effect; inconclusive means small, poorly fitted or top-dose-only effect, or another doubt; inactive means no such curve, though single readings can be large; an effect the other way counts as inactive or inconclusive.

SMILES	D3 ag	D3 antag	KB-V1 cytotox	SW480 rereplic	MCF10A rereplic	KB-3-1 cytotox
CCCOc1ccc2ccccc2c1/C=N/n1c(C)nnc1-n1nc(C)cc1C	-2	-5	5.8µM*	21µM*	10µM*	5.2µM*
COc1ccc(OCCOCCN2CCc3ccccc3C2)cc1	-9	-51*	i	-20%	10%	i
COc1cccc(CNc2nc3cc(-c4ccc(C)cc4)sc3c(=O)n2C)c1OC	5	36	12µM*	·	·	?
Cc1cccc(NC(=O)/C(C#N)=C/c2cccc([N+](=O)[O-])c2)n1	3	70	i	?	21µM*	i
Cc1nn(CC(=O)NC(C)c2ccccc2)c(=O)c2cc3occc3n12 (centres undefined)	-9	·	i	·	·	i
Cc1cc(=O)oc2cc(OCCSCCN3CCCCC3)ccc12	-12	-66*	i	2%	-3%	i
O=C(CCCSc1ccccc1)Nc1nc(-c2ccco2)c(-c2ccco2)s1	-2	-12	?	0%	15µM*	i
O=C(N/C(=C/c1ccc(Br)cc1)c1nc2ccccc2[nH]1)c1ccco1	-11	-17	i	0%	-7%	i
COc1ccc(NC(=O)c2ccc(NC(=O)CN3CCN(c4ccc(O)cc4)CC3)cc2)cc1	82*	8	i	?	5%	?
CCCCC(=O)Nc1nn(CC(C)C)c2nc3ccccc3cc12	-4	0	16µM*	?	?	i
COc1cc(-c2cc(=O)c3c(C)cc(O)cc3o2)cc(OC)c1OC	7	3	2.6µM*	-1%	2%	?
Cc1nnc(SCC(=O)N2CCC(Cc3ccccc3)CC2)n(N)c1=O	-26	-99*	i	2%	0%	i
CCOc1ccc(CCNC(=O)c2cc(C)nc3c2c(C)nn3-c2cccc(F)c2)cc1	63*	·	i	·	·	i
CCN1CCN(C(=O)c2ccc3c(c2)N(Cc2ccccc2)C(=O)c2ccccc2S3(=O)=O)CC1	-15	-72*	i	-7%	5%	i
Cc1nc(NS(=O)(=O)c2ccc(N)cc2)nc(C)c1Br	9	·	·	-4%	2%	·
CN1C(=O)c2ccccc2Sc2ccc(NC(=O)c3ccc(C(F)(F)F)cc3)cc21	-22	·	i	·	·	i
COc1ccc(C(=O)NCC2(c3ccc(OC)c(OC)c3)CCCC2)cc1OC	3	-6	?	·	·	i
CCCCc1c(-c2ccccc2OC)ncn1Cc1cccc(-c2ccccc2)c1	-21	-108*	15µM*	·	·	?
COCCN1Cc2cc3cc(C)ccc3nc2SC1=Nc1cccc(OC)c1	-14	5	i	68%	?	i
Cc1ccc(S(=O)(=O)N2CCOCC2)cc1NC(=O)COc1ccccc1Cc1ccccc1	1	40	i	4%	?	i
CCOc1ccc(S(=O)(=O)N2CCOCC2)cc1NC(=O)CSCc1ccc(C)cc1	-2	-4	?	?	?	18µM*
Cc1cccc(NC(=S)NCC23C=CC(O2)C2C(=O)N(c4ccc(Cl)cc4)C(=O)C23)c1 (centres undefined)	0	-18	?	?	?	i
CC(C)(C)C(=O)N1CCN(c2ccc(NC(=O)c3ccc([N+](=O)[O-])o3)cc2)CC1	-13	?	?	1.8µM*	1.8µM*	?
COCCNC(=O)C(C#N)c1nc2ccccc2nc1N1CCCCCC1 (centres undefined)	-2	8	4.1µM*	-210%	?	i
CC(=O)c1c(C)[nH]c(C(=O)COc2ccc3ccc(=O)oc3c2)c1C	3	8	?	-2%	19%	i
SMILES	D3 ag	D3 antag	KB-V1 cytotox	SW480 rereplic	MCF10A rereplic	KB-3-1 cytotox
Cc1cc2oc(=O)cc(CN3CCN(S(=O)(=O)/C=C/c4ccccc4)CC3)c2cc1C	-7	-20	2.6µM*	15%	3%	i
C[N+](C)(C)CC(O)CC(=O)[O-] (centres undefined)	14	·	·	·	·	·
O=C1NC2=C(CCc3ccccc32)C(c2ccc(Br)cc2)N1 (centres undefined)	0	4	21µM*	13%	?	i
Oc1c(C(Nc2cccnc2)c2ccccc2F)ccc2cccnc12 (centres undefined)	·	·	i	·	·	i
CS(=O)(=O)c1ccc(-c2nnc(NC(=O)c3ccc(S(=O)(=O)N4CCCC4)cc3)o2)cc1	-8	-1	i	-5%	12%	i
Cn1nc(C(=O)NC2CCCC2)c2ccccc2c1=O	2	-14	i	-13%	3%	i
CC(C)Sc1nc2c(cnn2-c2ccccc2)c(=O)[nH]1	4	32	i	0%	15%	i
CCOC(=O)c1cc(S(=O)(=O)Nc2ccccc2)[nH]n1	-12	·	i	·	·	i
CCSc1nnc2c(n1)OC(c1sccc1C)N(C(C)=O)c1ccccc1-2 (centres undefined)	-2	·	?	·	·	i
CCCNC(=O)c1ccccc1NC(=O)c1ccccc1N(C)S(C)(=O)=O	8	0	i	-6%	-3%	i
Cc1cc2oc(=O)cc(CN3CCC(C)CC3)c2cc1C	-12	-72*	i	-8%	-7%	i
CC1(C)CC(=O)c2cc(C(=O)Nc3ccc(Br)cc3)c(=O)[nH]c2C1	3	·	i	·	·	i
CCOC(=O)c1cc(S(=O)(=O)NCc2ccc(C)cc2)[nH]n1	-8	·	i	·	·	i
Cc1onc(-c2ccccc2Cl)c1C(=O)N(C)C1CCCCC1	8	3	i	0%	3%	?
COc1ccc(NS(=O)(=O)c2ccccc2C(=O)O)cc1	·	·	i	·	·	?
O=C(NC1CCCCC1)C(c1ccc2ncccc2c1)N(Cc1ccccc1)C(=O)c1cccs1 (centres undefined)	26	45	23µM*	?	?	i
